Counter-ions that a name gives are not always drawn. ± gives the standard deviation of the averaged measurements. In all, about 1,100 compounds were measured (“day of extracellular matrix detachment from plate”: median about 16, lowest 2% from about 10 on). This is one part of a sample in which the lowest values are shown more often than they occur.
tested on: RDEB dermal fibroblasts EB71; experiment: day of extracellular matrix detachment from plate (days); higher = delayed detachment (less fibrotic matrix); settings: compound concentration: 10 uM

Structure (SMILES) | day of extracellular matrix detachment from plate
Cc1cccc(C(C)c2c[nH]cn2)c1C (stereo unspecified) [Medetomidine HCl] | 17 ± 5.2
Cc1ccc(-c2nc3ccc(C)cn3c2CC(=O)N(C)C)cc1 [Zolpidem] | 17.7 ± 1.1
C=C1CC[C@@]2(O)[C@H]3Cc4ccc(O)c5c4[C@@]2(CCN3CC2CC2)[C@H]1O5 [Nalmefene HCl] | 13
N[C@@H]1C[C@H]1c1ccccc1 [Tranylcypromine (2-PCPA) HCl] | 13
O=C(O[C@H]1C[C@H]2CC[C@@H](C1)[N+]21CCCC1)C(O)(c1ccccc1)c1ccccc1 [Trospium chloride] | 12
O=C1CC[C@@]2(O)[C@H]3Cc4ccc(O)c5c4[C@@]2(CCN3CC2CC2)[C@H]1O5 [Naltrexone HCl] | 10 ± 1.7
Cc1cccc([C@H](C)c2c[nH]cn2)c1C [Dexmedetomidine] | 18
C=CCN1CC[C@]23c4c5ccc(O)c4O[C@H]2C(=O)CC[C@@]3(O)[C@H]1C5 [Naloxone HCl] | 17.7 ± 3.5
O=C(O[C@H]1C[N+]2(CCCOc3ccccc3)CCC1CC2)C(O)(c1cccs1)c1cccs1 [Aclidinium Bromide] | 16.7 ± 2.3
Cc1cccc(Cc2c[nH]cn2)c1C [Detomidine HCl] | 14.7 ± 7.4
Cc1cccc([C@H](C)c2c[nH]cn2)c1C [Dexmedetomidine HCl (Precedex)] | 10 ± 1.7

— the supplement of paper PMC11018630
